Rows were chosen to be rich in hits. Some 18% of all compounds tested hit in one or more screens of this group.
TDP1 cell CPT = growth inhibition of DT40 Tdp1-/-;hTDP1 cells with camptothecin (screen for TDP1 inhibitors); 420,000 tested, 12% active; chicken DT40 Tdp1-/-;hTDP1 cells + 20 nM CPT, ATP luminescence, 48 h; Potency, µM (highest dose often 46.2 µM), for the others: at the highest dose activity change, negative = growth inhibition, actives largely listed as inhibitors; note: potency is the fitted concentration of half-maximal effect; nearly all actives have a fitted effect of over 55% in size
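Cell growth measured by CellTiter-Glo luminescence after a minimum 48 h, 37 C compound exposure with 20 nM CPT in Tdp1-knockout DT40 cells stably expressing hTDP1, seeded 400/well; qHTS titration format.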
CtBP-E1A inh = CtBP/E1A binding inhibition; AlphaScreen GST-E1A/His-CtBP binding, 1536-well; stronger effect = lower value; activity change, % (concentration not given with the values); 340,000 tested, 0.49% active; AID 651724; in the data active = activity change below about -65%; inconclusive = mostly about -30% to -63%
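Homogeneous bead-based format: GST-tagged E1A captured on glutathione donor beads, His-tagged CtBP on nickel acceptor beads; compounds precede bead addition by 2 h at 37 °C.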
DT40 TDP1 no CPT = qHTS for Inhibitors of human tyrosyl-DNA phosphodiesterase 1 (TDP1): qHTS in cells in absence of CPT | Potency, µM (titrated, usually from 46.2 µM), without a hit: at the highest dose activity change, negative = growth inhibition, most hits filed as inhibitors | 420,000 tested, 15% active | AID 686978, 2013 | DT40 Tdp1-/- hTDP1 cells, no CPT, ATP luminescence, 48 h; note: potency is the fitted concentration of half-maximal effect; nearly all actives have a fitted effect of over 55% in size
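A cellular qHTS used chicken DT40 cells lacking endogenous Tdp1 but carrying stably transfected human TDP1. Compounds were applied without camptothecin, and cell growth kinetics were judged by ATP-dependent luminescence after ≥48 hr.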
Six1-Eya2 blk = blocks human Six1 binding to Eya2 | Q15475+O00167 | AlphaScreen GST-Six1/His-Eya2 binding, biochemical; stronger effect = lower value | activity change, % (concentration not given with the values) | 360,000 tested, 0.56% active; in the data active = activity change below about -65%; inconclusive = mostly about -30% to -63%
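AlphaScreen with GST-Six1 and His-Eya2 (5X mix: 250 nM and 500 nM), glutathione donor and nickel acceptor beads; buffer 50 mM Tris pH 8.0, 300 mM NaCl, 1 mM TCEP; 1 h at 37 C in the dark.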
IL-1B inflam inh = inhibitors of inflammasome signaling (IL-1 beta secretion); activity change, % at 57.5 µM; THP-1 LPS/ATP IL-1B secretion, AlphaLISA, 16 h; stronger effect = lower value; 360,000 tested, 4.7% active; AID 743279; in the data active = activity change below about -50%; inconclusive = mostly about -30% to -49%
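Secreted IL-1B measured by AlphaLISA bead assay after 16 h compound exposure of THP-1 cells; compounds (final up to 57.5 uM) added 1 h before LPS (250 ng/mL) and ATP (1.25 mM) stimulation; lower signal means less secretion.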
TDP1 block = blocks human tyrosyl-DNA phosphodiesterase 1 | Q9NUW8 | Potency, µM (series often up to 130 µM), inactives show at the highest dose activity change, negative = inhibition, most hits filed as inhibitors | AID 485290 | 350,000 tested, 0.28% active | recombinant TDP1, AlphaScreen DNA substrate cleavage; note: potency is the fitted concentration of half-maximal effect; nearly all actives have a fitted effect of over 40% in size
Target sequence (Q9NUW8 whole entry, looked up): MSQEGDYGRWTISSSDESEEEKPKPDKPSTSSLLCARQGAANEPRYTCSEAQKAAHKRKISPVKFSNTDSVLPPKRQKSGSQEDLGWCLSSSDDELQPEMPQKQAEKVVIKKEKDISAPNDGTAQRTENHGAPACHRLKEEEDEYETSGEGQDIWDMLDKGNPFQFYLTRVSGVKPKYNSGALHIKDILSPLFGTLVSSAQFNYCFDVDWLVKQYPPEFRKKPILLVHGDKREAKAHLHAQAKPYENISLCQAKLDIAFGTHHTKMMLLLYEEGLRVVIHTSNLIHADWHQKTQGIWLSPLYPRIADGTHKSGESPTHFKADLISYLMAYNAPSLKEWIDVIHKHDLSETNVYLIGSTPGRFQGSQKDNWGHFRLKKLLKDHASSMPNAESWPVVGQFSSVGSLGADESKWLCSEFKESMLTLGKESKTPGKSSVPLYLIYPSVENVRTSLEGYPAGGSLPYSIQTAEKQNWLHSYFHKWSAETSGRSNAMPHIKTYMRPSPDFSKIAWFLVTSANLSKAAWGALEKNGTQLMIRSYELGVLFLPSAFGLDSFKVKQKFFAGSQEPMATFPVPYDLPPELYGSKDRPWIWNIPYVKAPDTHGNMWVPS
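Steps: enzyme plus compound, 15 min RT; add biotin/phosphotyrosine-FITC oligonucleotide (15 nM final), react 5 min; add donor/acceptor beads (10 ug/ml final), 10 min; read AlphaScreen. Tdp1 at 1 nM final.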
Numbers without * were called inactive; ? = inconclusive; nt = no result given; [ ] = dose if it differs, or a comment. Unless noted, calls come from the whole dose curve; as a rule, active = well fitted curve in the direction sought with a large enough effect; inconclusive = small, poorly fitted or top-dose-only effect, or another doubt; inactive = no such curve, though single readings can be large; an effect the other way counts as inactive or inconclusive. % is set by controls: 0 for no effect and ±100 for the full control effect.

SMILES	TDP1 cell CPT	CtBP-E1A inh	DT40 TDP1 no CPT	Six1-Eya2 blk	IL-1B inflam inh	TDP1 block
CCCNC(=O)C1(C)CCN1C(=O)c1ccc(C(C)(C)C)cc1 (configuration not stated)	?	7.7	14.6µM*	4.3	23.3	nt
Cc1cc(Cl)c(S(=O)(=O)Nc2ccon2)cc1OCC(=O)NC1CCCCC1	-5.4%	-0.7	4.7%	1.1	0.0	5.6%
Cn1cccc1/C=C1\SC(=Nc2cccc(O)c2)NC1=O	20.6µM*	1.6	20.6µM*	-26.1	30.4	9.9%
CCCn1c(=O)c2sccc2n2c(CCCC(=O)NCCOC)nnc12	-2.3%	nt	0.4%	nt	nt	-7.7%
O=C(NCc1ccccc1)C(=O)Nc1c2c(nn1-c1ccc(F)cc1)CSC2	?	nt	16.4µM*	nt	nt	7.8%
COc1cc(NC(=O)c2cc(Cl)ccc2Cl)ccc1NC(=O)c1cc2ccccc2o1	5.8µM*	nt	4.61µM*	nt	nt	3.1%[12.3 µM]
CCc1ccc2nc(SCC(=O)N3CC(=O)Nc4ccccc43)c(C#N)cc2c1	?	-6.3	16.4µM*	-1.3	55.9	4.2%
COc1ccc(-c2cc(C(F)(F)F)nc(SCC(=O)N3CCCCC3C)n2)cc1OC (configuration not stated)	?	nt	?	nt	nt	0.0%
O=C(COC(=O)CNC(=O)c1ccc([N+](=O)[O-])o1)Nc1ncc(Cl)cc1Cl	?	3.8	-6.8%	-2.6	-92.2*	-19.2%
Nc1c(C(=O)O)sc2nc(-c3ccccc3)cc(-c3ccc(Cl)cc3)c12	-13.1%	-2.7	-18.8%	-13.8	-4.7	70.8µM*
Cc1cccc(NC(=S)N/N=C/c2ccc([N+](=O)[O-])s2)c1	12.6µM*	?	7.94µM*	?	0.0	10.5%
CCCOc1ccc(F)cc1-c1cc(C(=O)Nc2ccc(C)c(NS(C)(=O)=O)c2)[nH]n1	16.4µM*	-28.9	23.1µM*	2.5	-11.5	nt
O=C(Nc1ccc2c(c1)OCO2)c1cccc2c1C(=O)N(C1CCCCC1)C2	6.3%	nt	6.6%	4.0	9.5	1.2%
CCCc1[nH]nc2c1C(c1ccoc1)C(C#N)=C(N)O2 (configuration not stated)	?	4.0	?	-6.5	-80.1*	-1.3%
CC1CCCN(CC(=O)Nc2cccc([N+](=O)[O-])c2)C1 (configuration not stated)	-13.0%	2.5	-13.4%	10.2	-11.7	-0.6%
Fc1cccc(NC(=S)Nc2cccnc2)c1	-17.5%	-23.6	?	13.7	14.2	2.6%
CCOc1ccc(-c2nnn(CC(=O)NCc3ccccc3)n2)cc1	?	-1.7	?	4.9	-8.8	3.8%
CCOC(=O)C1CCC(CN(Cc2cccc(Br)c2)S(=O)(=O)c2ccc(Cl)cc2)CC1 (configuration not stated)	29.1µM*	nt	20.6µM*	nt	nt	-2.6%
N#Cc1ccc(OCC(O)CN2CCN(C(c3ccccc3)c3ccccc3)CC2)cc1 (configuration not stated)	?	-6.6	18.4µM*	1.0	-19.8	14.6%
CCOC(=O)Nc1ccc2c(c1)C(=NNC(N)=S)c1ccccc1-2	6.51µM*	-65.1*	3.26µM*	-79.4*	-95.9*	nt
O=C(CSc1nnc(Cc2ccccc2)n1C1CCCCC1)N1CCOCC1	-3.3%	9.6	-19.5%	7.2	3.6	4.5%
CCOC(=O)c1c(C)c(C(=O)Nc2ccccc2)c(C)n1CC	-18.1%	-4.5	-29.7%	-1.9	-12.5	5.3%
Cc1c2cnn(CC(=O)NCCN3CCOCC3)c(=O)c2c(C)n1Cc1ccccc1	-1.7%	-4.1	-7.5%	2.3	4.4	nt
COc1ccc(/C=C(\C#N)C(=O)NC2CCS(=O)(=O)C2)cc1OC (configuration not stated)	-14.1%	11.5	-1.1%	-7.3	13.5	2.6%
COc1ccc(-c2csc(NC(=O)Cn3nc(C)cc3C)n2)cc1	-28.4%	-0.5	-4.6%	-2.0	0.0	2.1%
SMILES	TDP1 cell CPT	CtBP-E1A inh	DT40 TDP1 no CPT	Six1-Eya2 blk	IL-1B inflam inh	TDP1 block
CC(=O)c1cccc(Nc2c3c(nc4nc(-c5cccs5)nn24)CCCC3)c1	?	nt	18.4µM*	nt	nt	6.5%
CCCc1[nH]nc2c1C(c1ccsc1)C(C#N)=C(N)O2 (configuration not stated)	16.4µM*	5.2	?	1.5	-228.2*	7.6%
CCCCCCN1CCN(C2CN(CCc3ccccc3)S(=O)(=O)C2)CC1 (configuration not stated)	?	1.4	16.4µM*	-3.6	-3.3	nt
O=[N+]([O-])c1ccc(O)c(/C=N/Nc2ccccc2Cl)c1	?	nt	?	-0.5	-52.8*	3.0%
COc1ccc(C(=O)Nc2nccs2)cc1[N+](=O)[O-]	13.0%	nt	1.5%	-8.1	-1.2	-10.3%
O=C(CCCN1C(=O)/C(=C/c2ccc(F)cc2)SC1=S)NC1CCS(=O)(=O)C1 (configuration not stated)	18.4µM*	-18.7	?	-7.8	19.1	3.5%
Cc1ccccc1C(=O)Nc1ccc2c(c1)CCCN2C(=O)c1cccs1	18.4µM*	nt	?	-5.0	?	1.6%
CCCCCCn1cc(CN2CC(N3CCN(Cc4cccc(C)c4)CC3)CS2(=O)=O)nn1 (configuration not stated)	?	2.9	23.1µM*	0.6	-11.9	nt
CC1NC(=O)c2cccnc2-n2c1nc1cc(F)c(F)cc1c2=O (configuration not stated)	4.1%	-2.0	0.4%	10.1	32.2	nt
COCCNC(=O)CSC1=N/C(=C/c2ccc(Cl)c(Cl)c2)C(=O)N1c1ccccc1F	14.6µM*	-2.1	20.6µM*	1.8	-99.2*	-1.8%
CCCCNc1nc(NCc2ccccc2)nc2ccccc12	20.6µM*	1.5	8.2µM*	16.0	-110.3*	nt
CC(C)CC(=O)Nc1ccc(C(=O)CN2C(=O)NC3(CCOc4ccccc43)C2=O)cc1 (configuration not stated)	18.4µM*	-20.2	-94.7%	-0.6	12.4	-4.9%
CSc1nc(N2CCN(c3ccccc3)CC2)cc(N2CCN(c3ccccc3)CC2)n1	-0.9%	-3.1	-25.3%	-1.3	-2.4	2.7%
CCOC(=O)C1CCN(C(=O)CCc2c(C)nc3cc(-c4ccc(OC)cc4OC)nn3c2C)CC1	?	2.0	?	3.7	4.3	-2.5%
CCOC(=O)c1ccc(C(=O)OCC)c(NC(=S)Nc2ccc([N+](=O)[O-])cc2OC)c1	-5.2%	-10.7	?	-10.8	24.9	3.0%
O=c1c(O)c(-c2ccccc2)oc2cccc(O)c12	?	nt	?	nt	nt	9.9%
CCOC(=O)c1c(CSc2ccccc2)n(C)c2cc(Br)c(O)c(CN(C)C)c12	20.6µM*	-22.5	14.6µM*	-26.5	-86.0*	2.7%
